Measured values taken from the supplement of paper PMC10849652.
About 7,900 targets were measured; listed, in parts, are those with a hit and a random draw of the rest. About 0.6% of all pairs of compound and target were hits.

Compound: CCn1cc(-c2ccnc3[nH]c(-c4cccc(CN(C)C)c4)cc23)c(-c2ccc(NC(=O)N(C)C)cc2)n1
Assay: log2 fold change, soluble protein after heating vs DMSO (PISA); higher = thermal stabilisation; K562 cells, 10 uM, 30 min; active = over 0.2 and 3.5 SD of the protein, either way, in both replicates (recomputed)
In short: (§1)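 Thermal stability values are relative to control samples and come from duplicates. They are expressed as log2 fold changes. For measurement, K562 cells (2×10^6 cells/mL) received 10 μM compound for 30 min, and aliquots were heated for 3 min over 48°C-58°C, pooled, and extracted at 4°C in PBS with 0.5% NP-40. Soluble protein, the supernatant after 21,000xg for 90 min, was quantified by TMTpro 16plex LC-MS/MS with equalised channel sums.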

Chain of UniProt Q9Y2Y1 (Q9Y2Y1 whole entry, looked up): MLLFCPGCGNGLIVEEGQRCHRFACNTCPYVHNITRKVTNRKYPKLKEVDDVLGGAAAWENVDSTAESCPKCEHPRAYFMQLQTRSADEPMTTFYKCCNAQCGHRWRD
Chain of UniProt O15067 (O15067 whole entry, looked up): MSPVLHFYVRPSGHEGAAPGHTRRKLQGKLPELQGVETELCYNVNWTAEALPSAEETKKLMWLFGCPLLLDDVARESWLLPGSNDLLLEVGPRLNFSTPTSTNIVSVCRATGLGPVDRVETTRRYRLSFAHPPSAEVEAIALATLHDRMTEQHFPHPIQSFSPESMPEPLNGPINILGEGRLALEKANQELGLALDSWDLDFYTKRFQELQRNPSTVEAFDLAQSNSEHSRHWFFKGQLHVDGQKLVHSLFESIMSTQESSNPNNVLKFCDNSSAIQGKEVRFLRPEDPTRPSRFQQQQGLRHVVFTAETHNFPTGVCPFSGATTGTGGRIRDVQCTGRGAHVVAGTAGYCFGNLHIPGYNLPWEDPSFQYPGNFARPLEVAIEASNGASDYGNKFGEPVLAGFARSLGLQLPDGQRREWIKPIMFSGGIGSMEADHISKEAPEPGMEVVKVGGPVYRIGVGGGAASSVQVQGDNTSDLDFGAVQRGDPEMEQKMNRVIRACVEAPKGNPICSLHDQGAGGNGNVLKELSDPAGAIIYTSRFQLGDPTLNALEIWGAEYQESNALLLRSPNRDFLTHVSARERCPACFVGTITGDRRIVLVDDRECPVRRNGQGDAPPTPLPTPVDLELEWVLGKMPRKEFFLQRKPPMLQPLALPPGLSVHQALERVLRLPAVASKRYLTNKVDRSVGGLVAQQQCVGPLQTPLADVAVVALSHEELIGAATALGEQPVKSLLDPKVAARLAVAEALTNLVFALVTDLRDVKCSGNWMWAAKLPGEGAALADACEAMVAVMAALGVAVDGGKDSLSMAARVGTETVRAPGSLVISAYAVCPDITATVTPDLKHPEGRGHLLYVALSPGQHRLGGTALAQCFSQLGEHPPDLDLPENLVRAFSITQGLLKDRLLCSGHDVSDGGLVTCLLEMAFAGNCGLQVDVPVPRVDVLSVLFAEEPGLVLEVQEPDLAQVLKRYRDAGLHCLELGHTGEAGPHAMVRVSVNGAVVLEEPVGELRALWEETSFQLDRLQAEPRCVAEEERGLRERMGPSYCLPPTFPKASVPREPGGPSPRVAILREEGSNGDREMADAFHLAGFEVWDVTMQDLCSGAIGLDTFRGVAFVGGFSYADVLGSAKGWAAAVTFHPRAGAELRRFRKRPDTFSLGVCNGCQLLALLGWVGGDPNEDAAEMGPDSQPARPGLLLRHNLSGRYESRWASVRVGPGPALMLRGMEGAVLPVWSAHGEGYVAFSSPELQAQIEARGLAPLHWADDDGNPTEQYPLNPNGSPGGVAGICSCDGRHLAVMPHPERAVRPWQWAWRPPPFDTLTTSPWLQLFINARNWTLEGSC
Chain of UniProt P49642 (P49642 whole entry, looked up): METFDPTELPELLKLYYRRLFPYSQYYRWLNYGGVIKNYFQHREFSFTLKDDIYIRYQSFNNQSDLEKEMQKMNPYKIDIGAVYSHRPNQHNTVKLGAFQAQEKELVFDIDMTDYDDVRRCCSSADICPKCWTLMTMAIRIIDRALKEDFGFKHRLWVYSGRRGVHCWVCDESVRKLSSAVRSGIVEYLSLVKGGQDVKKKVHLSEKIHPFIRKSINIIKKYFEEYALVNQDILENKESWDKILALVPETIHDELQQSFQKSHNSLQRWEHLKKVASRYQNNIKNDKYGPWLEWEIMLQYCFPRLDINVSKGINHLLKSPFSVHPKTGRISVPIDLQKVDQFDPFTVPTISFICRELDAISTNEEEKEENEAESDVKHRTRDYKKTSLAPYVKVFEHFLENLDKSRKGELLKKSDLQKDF
Chain of UniProt Q9UG56 (Q9UG56 whole entry, looked up): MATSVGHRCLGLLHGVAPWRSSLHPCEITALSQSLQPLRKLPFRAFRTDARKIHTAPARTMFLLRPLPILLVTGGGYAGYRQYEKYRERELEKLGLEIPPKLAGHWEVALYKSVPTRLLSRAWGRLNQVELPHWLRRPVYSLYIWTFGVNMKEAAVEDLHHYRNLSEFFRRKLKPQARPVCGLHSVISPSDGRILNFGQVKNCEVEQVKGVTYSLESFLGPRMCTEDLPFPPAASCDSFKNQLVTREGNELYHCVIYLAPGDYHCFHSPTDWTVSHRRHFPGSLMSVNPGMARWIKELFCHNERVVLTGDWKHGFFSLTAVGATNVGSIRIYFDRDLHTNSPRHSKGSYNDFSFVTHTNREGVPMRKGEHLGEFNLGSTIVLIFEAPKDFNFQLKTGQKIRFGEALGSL
Chain of UniProt Q16822 (Q16822 whole entry, looked up): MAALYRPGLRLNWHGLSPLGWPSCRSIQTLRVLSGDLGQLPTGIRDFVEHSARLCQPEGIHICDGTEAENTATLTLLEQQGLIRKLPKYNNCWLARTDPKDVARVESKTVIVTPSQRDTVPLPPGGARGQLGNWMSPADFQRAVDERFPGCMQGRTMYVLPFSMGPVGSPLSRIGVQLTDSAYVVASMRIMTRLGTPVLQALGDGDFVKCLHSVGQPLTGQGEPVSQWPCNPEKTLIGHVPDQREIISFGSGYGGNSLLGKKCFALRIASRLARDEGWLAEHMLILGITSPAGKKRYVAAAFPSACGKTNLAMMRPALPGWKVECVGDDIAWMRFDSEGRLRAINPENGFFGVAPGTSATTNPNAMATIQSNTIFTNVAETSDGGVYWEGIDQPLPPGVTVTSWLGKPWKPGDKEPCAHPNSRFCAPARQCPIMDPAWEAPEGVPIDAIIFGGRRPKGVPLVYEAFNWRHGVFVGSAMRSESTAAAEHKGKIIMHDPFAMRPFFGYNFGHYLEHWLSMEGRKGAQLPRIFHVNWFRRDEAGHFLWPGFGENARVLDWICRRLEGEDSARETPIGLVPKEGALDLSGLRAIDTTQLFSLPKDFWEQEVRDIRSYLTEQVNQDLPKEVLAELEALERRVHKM
Chain of UniProt Q99541 (Q99541 whole entry, looked up): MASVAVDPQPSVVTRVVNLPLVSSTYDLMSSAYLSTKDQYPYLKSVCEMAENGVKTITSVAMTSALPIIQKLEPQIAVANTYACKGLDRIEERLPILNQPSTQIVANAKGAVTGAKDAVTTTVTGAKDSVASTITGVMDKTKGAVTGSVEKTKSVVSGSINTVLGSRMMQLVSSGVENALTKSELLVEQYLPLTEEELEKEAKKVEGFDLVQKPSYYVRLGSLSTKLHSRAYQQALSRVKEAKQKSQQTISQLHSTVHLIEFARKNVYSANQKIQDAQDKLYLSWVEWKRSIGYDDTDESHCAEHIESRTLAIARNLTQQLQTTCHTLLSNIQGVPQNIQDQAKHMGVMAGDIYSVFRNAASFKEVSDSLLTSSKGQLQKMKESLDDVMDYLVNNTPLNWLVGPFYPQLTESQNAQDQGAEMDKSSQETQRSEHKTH
Chain of UniProt Q8N8N7 (Q8N8N7 whole entry, looked up): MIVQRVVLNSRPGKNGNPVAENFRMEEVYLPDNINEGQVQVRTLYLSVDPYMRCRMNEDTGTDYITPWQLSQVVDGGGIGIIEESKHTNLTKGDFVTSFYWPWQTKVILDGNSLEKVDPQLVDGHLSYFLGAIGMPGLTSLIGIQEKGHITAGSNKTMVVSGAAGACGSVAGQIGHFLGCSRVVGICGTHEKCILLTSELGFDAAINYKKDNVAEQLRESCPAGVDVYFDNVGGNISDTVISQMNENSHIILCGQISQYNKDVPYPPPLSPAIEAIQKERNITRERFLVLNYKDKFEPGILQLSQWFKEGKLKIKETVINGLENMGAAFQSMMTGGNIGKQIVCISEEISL
Chain of UniProt Q01970 (Q01970 whole entry, looked up): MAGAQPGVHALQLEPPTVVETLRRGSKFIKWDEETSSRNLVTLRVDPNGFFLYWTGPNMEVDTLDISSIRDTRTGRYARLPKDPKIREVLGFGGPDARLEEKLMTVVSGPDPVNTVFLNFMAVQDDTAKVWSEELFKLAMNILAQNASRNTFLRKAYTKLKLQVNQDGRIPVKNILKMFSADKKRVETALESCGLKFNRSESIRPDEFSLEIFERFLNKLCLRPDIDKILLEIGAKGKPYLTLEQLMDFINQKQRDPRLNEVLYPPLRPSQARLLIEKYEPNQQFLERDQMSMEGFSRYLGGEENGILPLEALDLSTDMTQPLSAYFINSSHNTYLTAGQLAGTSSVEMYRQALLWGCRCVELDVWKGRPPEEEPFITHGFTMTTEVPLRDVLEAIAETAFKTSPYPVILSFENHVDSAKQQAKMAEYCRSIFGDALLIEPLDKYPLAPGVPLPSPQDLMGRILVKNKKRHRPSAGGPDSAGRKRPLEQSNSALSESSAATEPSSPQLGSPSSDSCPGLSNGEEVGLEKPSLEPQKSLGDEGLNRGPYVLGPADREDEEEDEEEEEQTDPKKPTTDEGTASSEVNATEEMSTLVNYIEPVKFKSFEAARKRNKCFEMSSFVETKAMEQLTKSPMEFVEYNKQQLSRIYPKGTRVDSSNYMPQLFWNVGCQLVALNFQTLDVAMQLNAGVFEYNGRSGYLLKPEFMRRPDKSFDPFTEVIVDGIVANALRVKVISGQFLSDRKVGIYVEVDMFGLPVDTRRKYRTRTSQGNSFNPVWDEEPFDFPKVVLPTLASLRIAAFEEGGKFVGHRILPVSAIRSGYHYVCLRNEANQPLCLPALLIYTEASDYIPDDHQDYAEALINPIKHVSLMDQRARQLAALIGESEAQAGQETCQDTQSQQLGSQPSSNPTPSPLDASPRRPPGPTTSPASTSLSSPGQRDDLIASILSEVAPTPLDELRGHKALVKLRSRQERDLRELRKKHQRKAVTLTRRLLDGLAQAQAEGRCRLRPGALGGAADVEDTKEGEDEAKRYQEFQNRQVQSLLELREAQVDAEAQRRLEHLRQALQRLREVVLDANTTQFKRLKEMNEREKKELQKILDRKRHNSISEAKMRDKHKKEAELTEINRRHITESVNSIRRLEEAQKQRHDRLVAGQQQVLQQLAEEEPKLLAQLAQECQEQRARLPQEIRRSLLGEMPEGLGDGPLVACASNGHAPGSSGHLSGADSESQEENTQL

log2 fold change, inactive:
PYGB (UniProt P11216) 0.023
PLCB3 (UniProt Q01970) -0.08
POLR2M (UniProt P0CAP2) 0.034
PEX16 isoform 2 (UniProt Q9Y5Y5) 0.033
PTPA (UniProt A6PVN8) 0.047
PARN (UniProt O95453) -0.076
PKM (UniProt P14618) -0.007
PRIM1 (UniProt P49642) -0.018
PCK2 (UniProt Q16822) -0.07
POLR2G (UniProt P62487) -0.003
PTDSS1 (UniProt P48651) 0.124
PHKA2 (UniProt P46019) -0.029
PISD (UniProt Q9UG56) -0.076
PIP4P1 isoform 2 (UniProt Q86T03) -0.074
PGGT1B (UniProt P53609) -0.026
PCLAF (UniProt Q15004) 0.035
POLR3K (UniProt Q9Y2Y1) 0.038
POLR2K (UniProt P53803) -0.049
PCBP1 (UniProt Q15365) 0.025
PCNT (UniProt O95613) -0.002
PTGR2 (UniProt Q8N8N7) -0.117
PLIN2 (UniProt Q99541) -0.01
PDCD6 (UniProt O75340) -0.01
PYGL (UniProt P06737) 0.016
POTEI (UniProt P0CG38) 0.009
POLR1A (UniProt O95602) -0.066
POMP (UniProt Q9Y244) 0.021
PPP2R5E (UniProt Q16537) -0.165
PSMA3 (UniProt P25788) 0.002
PRPF3 (UniProt O43395) -0.062
PNPLA8 (UniProt Q9NP80) -0.07
PRMT3 (UniProt O60678) -0.093
PRIM2 (UniProt P49643) -0.07
PFAS (UniProt O15067) -0.069
PARL (UniProt Q9H300) -0.062
PDPK1 (UniProt O15530) -0.05
PTPA (UniProt Q15257) -0.06

Compound: CN(C)CC(=O)Nc1ccc2[nH]c(=O)c3ccccc3c2c1
Assay: as above
In short: as §1

log2 fold change, inactive:
PYGB (UniProt P11216) 0.012
PLCB3 (UniProt Q01970) 0.02
POLR2M (UniProt P0CAP2) 0.004
PEX16 isoform 2 (UniProt Q9Y5Y5) 0.013
PTPA (UniProt A6PVN8) 0.016
PARN (UniProt O95453) 0.017
PKM (UniProt P14618) -0.015
PRIM1 (UniProt P49642) 0.117
PCK2 (UniProt Q16822) 0
POLR2G (UniProt P62487) 0.02
PTDSS1 (UniProt P48651) 0
PHKA2 (UniProt P46019) 0.01
PISD (UniProt Q9UG56) -0.113
PIP4P1 isoform 2 (UniProt Q86T03) -0.012
PGGT1B (UniProt P53609) -0.009
PCLAF (UniProt Q15004) -0.087
POLR3K (UniProt Q9Y2Y1) -0.048
POLR2K (UniProt P53803) 0.05
PCBP1 (UniProt Q15365) 0.039
PCNT (UniProt O95613) -0.101
PTGR2 (UniProt Q8N8N7) 0.181
PLIN2 (UniProt Q99541) 0.013
PDCD6 (UniProt O75340) 0.007
PYGL (UniProt P06737) -0.001
POTEI (UniProt P0CG38) -0.006
POLR1A (UniProt O95602) -0.086
POMP (UniProt Q9Y244) -0.018
PPP2R5E (UniProt Q16537) 0.018
PSMA3 (UniProt P25788) -0.003
PRPF3 (UniProt O43395) 0.116
PNPLA8 (UniProt Q9NP80) 0.029
PRMT3 (UniProt O60678) 0.039
PRIM2 (UniProt P49643) 0.076
PFAS (UniProt O15067) 0.031
PARL (UniProt Q9H300) -0.035
PDPK1 (UniProt O15530) 0.034
PTPA (UniProt Q15257) -0.002
